E coli growth-1 = E. coli V3065 growth inhibition, primary screen, counter-screen for AddAB inhibitor project, absorbance, OD600; inhibition, % at 11.9 µM; actives 0.27% (n = 330,000); 18 h;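 active means inhibition above the campaign's mean inhibition across all tested compounds plus 3 SD, cut at about 9.9% in these data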;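 further: uninfected addAB+ strain grown without phage in ampicillin broth; 0% = DMSO wells and 100% = ciprofloxacin 0.95 µg/ml wells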
Tat transport = E. coli Tat export inhibitors, primary screen, MC4100, TorA-mCherry reporter, fluorescence, single point | actives 0.036% (n = 340,000) | inhibition, % at 10 µM;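 active means mean replicate inhibition at least 50% and at least half of replicates individually reaching 50%; inconclusive means only one of the two criteria met; inactive means neither criterion met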;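 further: exported cargo escapes ClpAP degradation while cytoplasmic cargo is degraded and loses fluorescence; 0% = median of neutral control wells and 100% = median of NaSCN control wells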
p-CIP stab down = p/CIP-EGFP fusion destabilizers, primary screen, fluorescence, F442A cells; 16 h; decrease of EGFP signal, % at 10 µM; actives 0.01% (n = 290,000); AID 1984, 2009;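 active means EGFP signal decrease of at least 30% at 10 µM or well 3 SD below plate mean, unless failing retest; inactive means the rest, including hits failing retest or dose response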
Target sequence (Q05BA5 1-1403): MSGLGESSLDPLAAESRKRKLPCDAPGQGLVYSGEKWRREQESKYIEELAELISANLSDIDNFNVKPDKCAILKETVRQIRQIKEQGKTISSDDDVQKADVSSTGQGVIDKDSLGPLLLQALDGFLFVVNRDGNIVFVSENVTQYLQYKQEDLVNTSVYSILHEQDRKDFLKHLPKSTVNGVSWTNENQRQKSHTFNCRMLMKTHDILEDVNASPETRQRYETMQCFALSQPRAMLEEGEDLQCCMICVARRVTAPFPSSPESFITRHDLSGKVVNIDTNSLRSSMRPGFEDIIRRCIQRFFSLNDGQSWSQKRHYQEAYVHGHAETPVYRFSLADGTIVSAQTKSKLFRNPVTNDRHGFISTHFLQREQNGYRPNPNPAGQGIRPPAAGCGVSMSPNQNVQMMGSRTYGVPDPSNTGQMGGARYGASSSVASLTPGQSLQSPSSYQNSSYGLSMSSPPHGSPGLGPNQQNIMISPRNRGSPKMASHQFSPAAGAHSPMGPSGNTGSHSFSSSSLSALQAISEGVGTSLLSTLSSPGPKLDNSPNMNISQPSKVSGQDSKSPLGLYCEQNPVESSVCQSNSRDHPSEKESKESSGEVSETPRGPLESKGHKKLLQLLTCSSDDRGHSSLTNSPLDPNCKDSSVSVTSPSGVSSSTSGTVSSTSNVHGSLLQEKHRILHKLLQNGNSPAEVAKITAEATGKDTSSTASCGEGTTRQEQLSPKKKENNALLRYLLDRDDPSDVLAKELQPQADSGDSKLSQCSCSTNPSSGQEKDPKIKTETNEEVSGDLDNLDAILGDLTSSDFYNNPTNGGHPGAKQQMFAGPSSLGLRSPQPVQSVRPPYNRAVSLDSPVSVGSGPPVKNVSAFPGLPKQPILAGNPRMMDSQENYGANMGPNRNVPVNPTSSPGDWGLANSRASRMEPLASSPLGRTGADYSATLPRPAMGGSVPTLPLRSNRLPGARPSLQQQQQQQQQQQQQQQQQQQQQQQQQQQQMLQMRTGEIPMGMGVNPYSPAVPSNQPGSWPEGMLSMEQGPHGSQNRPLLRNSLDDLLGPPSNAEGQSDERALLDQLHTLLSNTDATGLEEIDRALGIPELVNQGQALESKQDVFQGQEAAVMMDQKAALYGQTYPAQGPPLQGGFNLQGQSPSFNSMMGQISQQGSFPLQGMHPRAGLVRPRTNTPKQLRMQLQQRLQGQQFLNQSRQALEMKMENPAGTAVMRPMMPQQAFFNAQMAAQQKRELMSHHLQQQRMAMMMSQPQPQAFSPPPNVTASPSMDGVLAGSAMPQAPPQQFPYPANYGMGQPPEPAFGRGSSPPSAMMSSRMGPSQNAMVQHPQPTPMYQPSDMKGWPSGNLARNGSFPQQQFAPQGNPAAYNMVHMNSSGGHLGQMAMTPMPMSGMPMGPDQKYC
E coli growth-2 = E. coli growth inhibition, primary screen, OD600. Escherichia coli growth, 23 h; stronger effect = lower value. OD600 absorbance (no concentration beside the values). actives 0.21% (n = 330,000);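 active means OD600 absorbance below the run mean of sample wells minus 3.6 SD, in any replicate, cut at about 0.56 in these data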
phage Ecoli inh = growth loss of phage-infected E. coli, primary screen, RecBCD inhibitor project, absorbance, with phage, HTS; inhibition, % at 11.9 µM; actives 0.26% (n = 360,000); AID 651602, 2012; in the data active means inhibition above about 11%
AddAB inh = growth inhibition of E. coli expressing H. pylori AddAB, primary screen, AddAB inhibitor project, absorbance; inhibition, % at 11.9 µM; actives 0.29% (n = 330,000); AID 435030, 2010; in the data active means inhibition above about 12%;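 further: 0% = vehicle wells of infected cells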
The depositor's hits bear a star; ? = inconclusive; . = no result shown. Sampled rows, rich in hits. Any-hit rate of the full collection: about 0.51%.

SMILES	E coli growth-1	Tat transport	p-CIP stab down	E coli growth-2	phage Ecoli inh	AddAB inh
O=C(N/N=C/c1ccccc1)c1ccc2c(c1)OCO2	1	5	-2	.	2	5
COc1ccc(C(=O)N2CCOC2CNC(=O)C(=O)NCc2ccc3c(c2)OCO3)cc1 (stereo unspecified)	0	4	-6	0.51*	1	0
CCOC(=O)N1CCC(NC(=O)c2cccn3c(=O)c4cc(Br)ccc4nc23)CC1	0	-1	40*	0.65	-1	2
Cc1nnc(NC(=O)CSc2ccc(-c3ccccn3)nn2)s1	9.9*	.	-13	0.62	.	9
CCCC(=O)NC(c1ccc(N(C)C)cc1)c1c(O)ccc2ccccc12 (stereo unspecified)	-3	1	-11	0.67	4	-3
CC(C)(C)CC(=O)Nc1nnc(C(F)(F)F)s1	0	2	8	0.68	4	1
CC(=NNC(=S)Nc1ccc(C)cc1)c1ccccn1	.	8	.	.	13*	.
Cc1ccc(N(C(=O)c2ccc3c(c2)OCO3)C2C=CS(=O)(=O)C2)cc1C (stereo unspecified)	1	1	-9	0.71	1	6
CC[C@H]1OC(=O)C[C@@H](O)[C@H](C)[C@@H](O[C@@H]2O[C@H](C)C[C@H](N(C)C)[C@H]2O)[C@@H](CC=O)C[C@@H](C)C(=O)C=C[C@]2(C)O[C@H]2[C@@H]1C	100*	.	4	.	.	99*
CN1CCN(C(c2ccc(F)cc2)c2ccc3cccnc3c2O)CC1 (stereo unspecified)	.	1	.	0.69	.	.
CCOC(=O)N1CCN(C(=O)c2cn(CC)c3cc(N4CCN(C)CC4)c(F)cc3c2=O)CC1	100*	.	1	.	.	101*
CCN1CCN(C(=O)CNC(=O)c2nn(-c3ccc(OC)cc3)c(=O)c3ccccc23)CC1	-1	-9	-13	0.7	3	4
Cc1cc(O)c2c(c1O)C(=O)[C@]13C(=C2O)C(=O)[C@@H]2[C@@H](O)[C@H]1[C@@H]1[C@H](O)[C@H]3C(=O)C3=C(O)c4c(O)cc(C)c(O)c4C(=O)[C@]312	9.9*	27	.	0.55	.	12
O=C(CSc1ccc(-c2ccccn2)nn1)c1ccc(F)cc1	11*	0	5	0.7	4	8
O=C(CCN1CCOCC1)NNC(=S)NC(=O)c1ccc(Br)cc1	3	-2	6	0.47*	-3	1
O=C1C2C3C=CC(C4CC34)C2C(=O)N1N=Cc1ccc([N+](=O)[O-])o1 (stereo unspecified)	.	.	.	0.5*	.	.
O=C(Nc1ccc2c(c1)OCO2)c1cncc(Br)c1	1	-2	-13	0.66	2	1
O=S(=O)(Cc1ccccc1Cl)N1CCCC1	0	-1	-13	0.7	4	-1
Cc1ccc(NC(=S)NC(CO)C(O)c2ccc([N+](=O)[O-])cc2)cc1 (stereo unspecified)	-2	-9	12	0.67	3	0
CCCCCCCCCCCCCCCCn1cc[n+](C)c1	-3	?	-13	0.066*	2	0
CCn1ccc(C(=O)NCc2ccc3c(c2)OCO3)n1	2	-4	-5	0.61	1	1
COc1ccccc1NC(=O)CSc1ccc(-c2ccccn2)nn1	9	1	3	0.7	12*	11
CC(C)NC(=O)COc1ncnc2sccc12	-2	-2	-6	0.68	5	1
COc1cccc(C=Nn2cnc3cc(C)c(C)cc32)c1OC	.	.	.	0.69	.	.
O=C(N/N=C/c1c(O)n(-c2ccccc2Cl)c(=O)c2ccccc12)c1cccnc1	.	7	-9	0.64	5	.
Cc1nc(Cl)c(C(=O)NC(C)(C)C)c(C)c1Cl	1	27	-2	0.67	3	3

Bioassay records: PubChem, several laboratories
